From the supplement of paper PMC8728848
Many of the other results were omitted from the sample, so the strongest signals are more common in it than they were.

Experiments:
Test in all cases: glycan array binding signal (z-score within array); higher = stronger binding
Conditions in all cases: glycan notation: IUPAC condensed, linker removed
[1] = biological target: Fuc(a1-2)Gal(b1-3)GalNAc(a1-3)[Fuc(a1-2)]Gal(b1-4)GlcNAc
Procedure, shortened: (§1)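 Negative Z-scores can be read as non-binding. The Z-score is calculated within each array and then averaged across arrays of one protein sequence at different concentrations or buffers and across linkers. Arrays, 3228 in all, were curated from the Consortium for Functional Glycomics database and kept only where the protein sequence was available.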

[2] = biological target: Fuc(a1-2)Gal(b1-3)GlcNAc(b1-2)Man(a1-3)[Fuc(a1-2)Gal(b1-3)GlcNAc(b1-2)Man(a1-6)]Man(b1-4)GlcNAc(b1-4)[Fuc(a1-6)]GlcNAc
Procedure, shortened: as §1

[3] = biological target: Fuc(a1-2)Gal(b1-3)[Fuc(a1-4)]GlcNAc(b1-2)Man(a1-3)[Fuc(a1-2)Gal(b1-3)[Fuc(a1-4)]GlcNAc(b1-2)Man(a1-3)]Man(b1-4)GlcNAc(b1-4)GlcNAc
Procedure, shortened: as §1

[4] = biological target: Fuc(a1-2)Gal(b1-3)[Fuc(a1-4)]GlcNAc(b1-2)Man(a1-3)[Fuc(a1-2)Gal(b1-3)[Fuc(a1-4)]GlcNAc(b1-2)Man(a1-6)]Man(b1-4)GlcNAc(b1-4)[Fuc(a1-6)]GlcNAc(b1-4)[Fuc(a1-6)]GlcNAc
Procedure, shortened: as §1

Fuc(a1-2)Gal(b1-4)Glc = biological target: Fuc(a1-2)Gal(b1-4)Glc
Procedure, shortened: as §1

[5] = biological target: Fuc(a1-2)Gal(b1-4)GlcNAc(b1-3)GalNAc
Procedure, shortened: as §1

[6] = biological target: Fuc(a1-2)Gal(b1-4)GlcNAc(b1-6)GalNAc
Procedure, shortened: as §1

[7] = biological target: Fuc(a1-2)[GalNAc(a1-3)]Gal(b1-3)GlcNAc(b1-3)GalNAc
Procedure, shortened: as §1

[8] = biological target: Fuc(a1-2)[GalNAc(a1-3)]Gal(b1-4)GlcNAc(b1-2)Man(a1-3)[Fuc(a1-2)[GalNAc(a1-3)]Gal(b1-4)GlcNAc(b1-2)Man(a1-6)]Man(b1-4)GlcNAc(b1-4)GlcNAc
Procedure, shortened: as §1

[9] = biological target: Fuc(a1-2)[GalNAc(a1-3)]Gal(b1-4)[Fuc(a1-3)]GlcNAc(b1-3)GalNAc
Procedure, shortened: as §1

[10] = biological target: Fuc(a1-2)[GalNAc(a1-4)]Gal(b1-4)GlcNAc
Procedure, shortened: as §1

[11] = biological target: Fuc(a1-3)[Gal(b1-4)]GlcNAc(b1-2)Man
Procedure, shortened: as §1

[12] = biological target: Gal(a1-3)[Gal(a1-4)]Gal(b1-4)GlcNAc
Procedure, shortened: as §1

Gal(a1-4)Gal(b1-4)GlcNAc = biological target: Gal(a1-4)Gal(b1-4)GlcNAc
Procedure, shortened: as §1

Gal(a1-6)Glc = biological target: Gal(a1-6)Glc
Procedure, shortened: as §1

[13] = biological target: Gal(b1-3)GalNAc(a1-3)[Fuc(a1-2)]Gal(b1-4)GlcNAc
Procedure, shortened: as §1

[14] = biological target: Gal(b1-3)GlcNAc(b1-2)Man(a1-3)[Gal(b1-3)GlcNAc(b1-2)Man(a1-6)]Man(b1-4)GlcNAc(b1-4)GlcNAc
Procedure, shortened: as §1

[15] = biological target: Gal(b1-3)GlcNAc(b1-3)Gal(b1-4)GlcNAc(b1-2)[Gal(b1-3)GlcNAc(b1-3)Gal(b1-4)GlcNAc(b1-6)]Man(a1-6)[Gal(b1-3)GlcNAc(b1-3)Gal(b1-4)GlcNAc(b1-2)Man(a1-3)]Man(b1-4)GlcNAc(b1-4)[Fuc(a1-6)]GlcNAc
Procedure, shortened: as §1

Gal(b1-3)GlcNAc6S = biological target: Gal(b1-3)GlcNAc6S
Procedure, shortened: as §1

[16] = biological target: Gal(b1-3)[Fuc(a1-4)]GlcNAc(b1-6)GalNAc
Procedure, shortened: as §1

[17] = biological target: Gal(b1-4)GlcNAc(b1-2)Man(a1-6)[Man(a1-3)]Man(b1-4)GlcNAc(b1-4)GlcNAc
Procedure, shortened: as §1

[18] = biological target: Gal(b1-4)GlcNAc(b1-3)Gal(b1-4)GlcNAc
Procedure, shortened: as §1

[19] = biological target: Gal(b1-4)GlcNAc(b1-3)Gal(b1-4)GlcNAc(b1-2)Man(a1-3)[Gal(b1-4)GlcNAc(b1-3)Gal(b1-4)GlcNAc(b1-2)Man(a1-6)]Man(b1-4)GlcNAc(b1-4)[Fuc(a1-6)]GlcNAc
Procedure, shortened: as §1

[20] = biological target: Gal(b1-4)GlcNAc(b1-3)Gal(b1-4)GlcNAc(b1-3)Gal(b1-4)GlcNAc(b1-2)[Gal(b1-4)GlcNAc(b1-3)Gal(b1-4)GlcNAc(b1-3)Gal(b1-4)GlcNAc(b1-6)]Man(a1-6)[Gal(b1-4)GlcNAc(b1-3)Gal(b1-4)GlcNAc(b1-3)Gal(b1-4)GlcNAc(b1-2)Man(a1-3)]Man(b1-4)GlcNAc(b1-4)[Fuc(a1-6)]GlcNAc
Procedure, shortened: as §1

[21] = biological target: Gal(b1-4)GlcNAc(b1-3)Gal(b1-4)GlcNAc(b1-3)Gal(b1-4)GlcNAc(b1-3)Gal(b1-4)GlcNAc(b1-2)Man(a1-3)[Gal(b1-4)GlcNAc(b1-3)Gal(b1-4)GlcNAc(b1-3)Gal(b1-4)GlcNAc(b1-3)Gal(b1-4)GlcNAc(b1-2)Man(a1-6)]Man(b1-4)GlcNAc(b1-4)GlcNAc
Procedure, shortened: as §1

[22] = biological target: Gal(b1-4)GlcNAc(b1-3)Gal(b1-4)GlcNAc(b1-3)Gal(b1-4)GlcNAc(b1-3)Gal(b1-4)GlcNAc(b1-3)Gal(b1-4)GlcNAc(b1-3)Gal(b1-4)GlcNAc(b1-2)Man(a1-3)[Gal(b1-4)GlcNAc(b1-3)Gal(b1-4)GlcNAc(b1-3)Gal(b1-4)GlcNAc(b1-3)Gal(b1-4)GlcNAc(b1-3)Gal(b1-4)GlcNAc(b1-3)Gal(b1-4)GlcNAc(b1-2)Man(a1-6)]Man(b1-4)GlcNAc(b1-4)GlcNAc
Procedure, shortened: as §1

[23] = biological target: Gal3S(b1-4)[Fuc(a1-3)]Glc6S
Procedure, shortened: as §1

Gal3S6S(b1-4)GlcNAc = biological target: Gal3S6S(b1-4)GlcNAc
Procedure, shortened: as §1

Gal6S(b1-4)GlcNAc6S = biological target: Gal6S(b1-4)GlcNAc6S
Procedure, shortened: as §1

[24] = biological target: GlcNAc(a1-4)Gal(b1-4)GlcNAc(b1-3)Gal(b1-4)GlcNAc
Procedure, shortened: as §1

[25] = biological target: GlcNAc(b1-2)Man(a1-3)[GlcNAc(b1-4)][GlcNAc(b1-2)Man(a1-6)]Man(b1-4)GlcNAc(b1-4)[Fuc(a1-6)]GlcNAc
Procedure, shortened: as §1

[26] = biological target: GlcNAc(b1-3)Gal(b1-4)GlcNAc(b1-3)Gal(b1-4)GlcNAc(b1-3)Gal(b1-4)GlcNAc(b1-3)Gal(b1-4)GlcNAc(b1-2)Man(a1-3)[GlcNAc(b1-3)Gal(b1-4)GlcNAc(b1-3)Gal(b1-4)GlcNAc(b1-3)Gal(b1-4)GlcNAc(b1-3)Gal(b1-4)GlcNAc(b1-2)Man(a1-6)]Man(b1-4)GlcNAc(b1-4)GlcNAc
Procedure, shortened: as §1

[27] = biological target: GlcNAc(b1-4)GlcNAc(b1-4)GlcNAc(b1-4)GlcNAc(b1-4)GlcNAc
Procedure, shortened: as §1

Kdn(a2-3)Gal(b1-3)GalNAc = biological target: Kdn(a2-3)Gal(b1-3)GalNAc
Procedure, shortened: as §1

[28] = biological target: Neu5Ac(a2-3)Gal(b1-4)GlcNAc(b1-2)[Neu5Ac(a2-3)Gal(b1-4)GlcNAc(b1-4)]Man(a1-3)[GlcNAc(b1-4)][Neu5Ac(a2-3)Gal(b1-4)GlcNAc(b1-4)Man(a1-6)]Man(b1-4)GlcNAc(b1-4)GlcNAc
Procedure, shortened: as §1

[29] = biological target: Neu5Ac(a2-3)Gal(b1-4)GlcNAc(b1-3)Gal(b1-4)GlcNAc(b1-2)Man(a1-3)[Neu5Ac(a2-3)Gal(b1-4)GlcNAc(b1-3)Gal(b1-4)GlcNAc(b1-2)Man(a1-6)]Man(b1-4)GlcNAc(b1-4)GlcNAc
Procedure, shortened: as §1

[30] = biological target: Neu5Ac(a2-3)Gal(b1-4)GlcNAc(b1-6)[Neu5Ac(a2-3)Gal(b1-3)]GalNAc
Procedure, shortened: as §1

[31] = biological target: Neu5Ac(a2-3)Gal(b1-4)[Fuc(a1-3)]GlcNAc6S
Procedure, shortened: as §1

[32] = biological target: Neu5Ac(a2-3)[GalNAc(b1-4)]Gal(b1-4)GlcNAc
Procedure, shortened: as §1

[33] = biological target: Neu5Ac(a2-6)Gal(b1-4)GlcNAc(b1-2)Man(a1-6)[Man(a1-3)]Man(b1-4)GlcNAc(b1-4)GlcNAc
Procedure, shortened: as §1

[34] = biological target: Neu5Ac(a2-6)Gal(b1-4)GlcNAc(b1-3)GalNAc
Procedure, shortened: as §1

[35] = biological target: Neu5Ac(a2-6)Gal(b1-4)GlcNAc(b1-3)[Neu5Ac(a2-6)Gal(b1-4)GlcNAc(b1-6)]GalNAc
Procedure, shortened: as §1

[36] = biological target: Neu5Ac(a2-6)GalNAc(b1-4)GlcNAc6S
Procedure, shortened: as §1

[37] = biological target: Neu5Ac(a2-8)Neu5Ac(a2-3)Gal(b1-4)GlcNAc
Procedure, shortened: as §1

[38] = biological target: Neu5Ac(a2-8)Neu5Ac(a2-8)Neu5Ac
Procedure, shortened: as §1

B1: PX14367B-bvu-516-23-516 (Bacteroides vulgatus) (protein)
chain: LDTIPTTYVDAGSVFGKTGDAEKVLNGGWNYLMETFNSYANPGYGAMLRANDAMGSDVVLNSKYGFRTHNEFSAIYGKGGTNTLSWLLAYRVINDCNGVLDNIDAAEGTQADRNRIKGQALALRGFLYLHLASCYSFAIDKDPDAVCAPIYTQSTDETIAAEGKPASSVSEVYAQSINDLEEALELIPETYVRDAKHKIDNEVVLGILSRACLYARQWEKAKTYSDKLLAKDNYLMTESEYKAGFNSVDNKEWIWGHAQTNDQSNASYQFHYLDTTTKGSYYYSFNVDPYFRDLFEDGDYRKEMLFWATDPGADVESAAYVWMRNSKFRFRDIENQLGDIVLMRVAEIYLINAEAKAHLNDPDAINKLNDLKTARGAKTIHTNLSQQDLLETIWLERRKELWGEGFSLIDIIRNQQTVVRNAYPEGPIDYIYTDENGQTHTLKKKTQGHRFFNFPDKSAFCPNSKYYLYRITDSEELANKNLYKDHPKLSIYTK
glycan array binding signal (z-score) [1]: -0.284
glycan array binding signal (z-score) [2]: -0.028
glycan array binding signal (z-score) [3]: -0.201
glycan array binding signal (z-score) [4]: -0.237
glycan array binding signal (z-score) (Fuc(a1-2)Gal(b1-4)Glc): -0.35
glycan array binding signal (z-score) [5]: -0.282
glycan array binding signal (z-score) [6]: -0.204
glycan array binding signal (z-score) [7]: -0.26
glycan array binding signal (z-score) [8]: 7.56
glycan array binding signal (z-score) [9]: 0.034
glycan array binding signal (z-score) [10]: 4.75
glycan array binding signal (z-score) [11]: -0.331
glycan array binding signal (z-score) [12]: 5.23
glycan array binding signal (z-score) (Gal(a1-4)Gal(b1-4)GlcNAc): -0.328
glycan array binding signal (z-score) (Gal(a1-6)Glc): -0.252
glycan array binding signal (z-score) [13]: -0.361
glycan array binding signal (z-score) [14]: 7.76
glycan array binding signal (z-score) [15]: 4.21
glycan array binding signal (z-score) (Gal(b1-3)GlcNAc6S): -0.243
glycan array binding signal (z-score) [16]: 4.48
glycan array binding signal (z-score) [17]: 4.25
glycan array binding signal (z-score) [18]: -0.337
glycan array binding signal (z-score) [19]: 0.011
glycan array binding signal (z-score) [20]: 7.91
glycan array binding signal (z-score) [21]: 0.812
glycan array binding signal (z-score) [22]: 7.87
glycan array binding signal (z-score) [23]: 2.87
glycan array binding signal (z-score) (Gal3S6S(b1-4)GlcNAc): -0.262
glycan array binding signal (z-score) (Gal6S(b1-4)GlcNAc6S): 6.08
glycan array binding signal (z-score) [24]: -0.2
glycan array binding signal (z-score) [25]: -0.049
glycan array binding signal (z-score) [26]: -0.276
glycan array binding signal (z-score) [27]: -0.245
glycan array binding signal (z-score) (Kdn(a2-3)Gal(b1-3)GalNAc): -0.198
glycan array binding signal (z-score) [28]: -0.262
glycan array binding signal (z-score) [29]: -0.164
glycan array binding signal (z-score) [30]: -0.354
glycan array binding signal (z-score) [31]: -0.354
glycan array binding signal (z-score) [32]: -0.356
glycan array binding signal (z-score) [33]: 4.55
glycan array binding signal (z-score) [34]: -0.386
glycan array binding signal (z-score) [35]: 0.372
glycan array binding signal (z-score) [36]: -0.208
glycan array binding signal (z-score) [37]: -0.353
glycan array binding signal (z-score) [38]: -0.342
